Test [1] concerns DLD1. Briefly: cell viability (CellTiter-Glo) relative to plate median (fraction of plate median); higher = more viable cells. To be noted: 5 µM; treatment time 24 h; reporter: 7TFP. The essentials:
(§1)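 Two independent replicates were averaged for each reported value. Library compounds were applied at a final 5 µM for 24 h to colorectal cancer cell lines stably expressing lentiviral TCF/Wnt firefly luciferase reporters. Firefly luciferase or CellTiterGlo luminescence from each well was normalised to the plate median.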
(Cellular ATP, detected with luciferase, serves as a proxy for viable cell number.)

Test [2] has as its system HCT116. Described as above. The settings on record: 5 µM; treatment time 24 h; reporter: TCF4/Wnt. The essentials: as §1
In test [3] the test system is SW480. Described as above. The settings on record: 5 µM; treatment time 24 h; reporter: 7TFP. The essentials:
as §1

Test [4] deals with DLD1. The test can be described thus: TCF/Wnt firefly luciferase reporter signal relative to plate median (fraction of plate median); higher = higher Wnt reporter signal. To be noted: 5 µM; treatment time 24 h; reporter: 7TFP. The essentials:
as §1
A general note: Reporter assays use an easily measured gene product as a stand-in for the process of interest.

The subject of test [5] is SW480. The description is as above. To be noted: 5 µM; treatment time 24 h; reporter: 7TFP. The essentials: as §1

± gives the standard deviation of the averaged measurements.

For `C[C@H]1O[C@H](O[C@H]2[C@H](O)[C@@H](O)[C@@H](O)[C@H](O)[C@@H]2O)[C@@H](N)C[C@@H]1NC(=N)C(=O)O`, the cell viability came out at 0.989 ± 0.086 in test [1], 1.06 ± 0.035 in test [2] and 1.035 ± 0.0071 in test [3]. The “TCF/Wnt firefly luciferase reporter signal” value amounted to 1.03 ± 0.028 in test [4] and 0.949 ± 0.086 in test [5].

Consider `NC(N)=NOCC[C@H](N)C(=O)O`, for which the cell viability in test [1] was 1.08 ± 0.092; in test [2], 1.03 ± 0.035; in test [3] it was 1.03 ± 0.035. For the same molecule, the “TCF/Wnt firefly luciferase reporter signal” value in test [4] amounted to 1.05 ± 0.042; in test [5] it was 0.991 ± 0.013.

Turning to `CCC(C)C(=O)O[C@@H]1C[C@@]2(C)[C@H](c3ccoc3)OC(=O)CC23OC2(C)O[C@]14[C@]1(C)[C@@H](CC(=O)OC)C5(C)CC1(O)[C@](O)(C5OC(=O)C1(C)OC1C)[C@@H](OC(C)=O)[C@]34O2` (stereo not given in full), the results for the cell viability in test [1], in test [2] and in test [3] were 0.972 ± 0.027, 0.961 ± 0.11 and 1 ± 0.013, respectively. The figures for the “TCF/Wnt firefly luciferase reporter signal” value in test [4] and in test [5] were 1.04 ± 0.014 and 0.928 ± 0.19, respectively.

For the molecule `CCC(N)C(O)c1ccc(O)c(O)c1` (stereo not given), the cell viability in test [1] is 1.02 ± 0.055; in test [2] it was 1.1 ± 0.05; in test [3], 1.07 ± 0.057. Moreover, the “TCF/Wnt firefly luciferase reporter signal” value worked out at 1.03 ± 0.22 in test [4] and 1.08 ± 0.071 in test [5].

For the molecule `COc1ccc(C(=O)N2CCCC2=O)cc1`, the cell viability came out at 1.01 ± 0.018 in test [1], 0.957 ± 0.025 in test [2] and 1.045 ± 0.0071 in test [3]. Also, the “TCF/Wnt firefly luciferase reporter signal” value in test [4] came out at 1.08 ± 0.021; in test [5], 1.07 ± 0.014.

With `COc1ccc(CCN2CCC(Nc3nc4ccccc4n3Cc3ccc(F)cc3)CC2)cc1`, the cell viability in test [1] is 0.977 ± 0.089; in test [2], 0.982 ± 0.069; in test [3], 1.06 ± 0.021. For the same molecule, the results for the “TCF/Wnt firefly luciferase reporter signal” value in test [4] and in test [5] were 1.01 ± 0.017 and 1.035 ± 0.0071, respectively.

In the case of `CC(=O)NC1CCSC1=O` (stereo not given), the cell viability in test [1] stood at 1.03 ± 0.055; in test [2], 1.01 ± 0.019; in test [3] it was 1.03 ± 0.028. Further, the “TCF/Wnt firefly luciferase reporter signal” value was 1.02 ± 0.12 in test [4] and 0.902 ± 0.12 in test [5].

On to `COc1cc2c(c3oc4cccc(O)c4c(=O)c13)[C@@H]1C=CO[C@@H]1O2` [Sterigmatocystin], for which the cell viability is 1.1 ± 0.16 in test [1], 1.17 ± 0.014 in test [2] and 1.08 ± 0.057 in test [3]. The “TCF/Wnt firefly luciferase reporter signal” value amounted to 0.845 ± 0.25 in test [4] and 0.902 ± 0.077 in test [5].

For `Nc1ccccc1C(=O)O` [Anthranilic acid], the cell viability in test [1] was found to be 0.906 ± 0.16; in test [2], 1 ± 0.037; in test [3], 0.98 ± 0.015. The “TCF/Wnt firefly luciferase reporter signal” value in test [4] was 0.89 ± 0.044; in test [5] it was 1.04 ± 0.057.

For `O=C(NC(=O)c1c(F)cccc1F)Nc1ccc(Cl)cc1`, the cell viability came out at 1.01 ± 0.021 in test [1], 0.939 ± 0.07 in test [2] and 1.01 ± 0.016 in test [3]. The “TCF/Wnt firefly luciferase reporter signal” value in test [4] is 0.914 ± 0.18; in test [5], 0.876 ± 0.044.

Regarding `COc1ccc2c(c1OC)C(=O)O[C@@H]2[C@H]1c2cc3c(cc2CCN1C)OCO3`, the cell viability turned out to be 1.05 ± 0.042 in test [1], 1.1 ± 0.078 in test [2] and 1.1 ± 0.035 in test [3]. Besides, the figures for the “TCF/Wnt firefly luciferase reporter signal” value in test [4] and in test [5] were 1.18 ± 0.05 and 1.04 ± 0.097, respectively.

In the case of `C[CH2][Hg][S]c1ccccc1C(=O)[O-].[Na+]`, the cell viability in test [1] was determined as 0.303 ± 0.39; in test [2], 0.378 ± 0.36; in test [3] it was 0.0225 ± 0.0017. Also, the “TCF/Wnt firefly luciferase reporter signal” value is 0.274 ± 0.37 in test [4] and 0.0216 ± 0.0027 in test [5].

Consider `C=CCC1(C(C)CCC)C(=O)NC(=S)NC1=O` (stereo not given), for which the cell viability in test [1] is 1.03 ± 0.076; in test [2], 1.18 ± 0.23; in test [3], 0.951 ± 0.0028. Moreover, the “TCF/Wnt firefly luciferase reporter signal” value worked out at 1.02 ± 0.035 in test [4] and 0.794 ± 0.011 in test [5].

As for `CN1[C@@H]2CC[C@H]1C[C@@H](OC(=O)C(CO)c1ccccc1)C2` (stereo not given in full), the cell viability was 0.911 ± 0.12 in test [1], 1.01 ± 0.033 in test [2] and 0.994 ± 0.08 in test [3]. The “TCF/Wnt firefly luciferase reporter signal” value in test [4] worked out at 0.938 ± 0.21; in test [5], 0.938 ± 0.038.

As to `C[C@@H]1C[C@H](O)[C@@]2(O)[C@]13CC(=O)OC[C@@]2(C)[C@@](C)(O)C(=O)C3`, the cell viability in test [1] came out at 1.115 ± 0.0071; in test [2], 1.03 ± 0.068; in test [3], 1.04 ± 0.021. Also, the “TCF/Wnt firefly luciferase reporter signal” value came to 1.05 ± 0.071 in test [4] and 1.03 ± 0.054 in test [5].

For `CNC(=O)Oc1ccccc1OC(C)C`, the cell viability in test [1] amounted to 0.98 ± 0.0071; in test [2] it was 0.983 ± 0.0042; in test [3] it was 0.986 ± 0.014. Moreover, the results for the “TCF/Wnt firefly luciferase reporter signal” value in test [4] and in test [5] were 0.913 ± 0.19 and 1.01 ± 0.016, respectively.

As for `Cc1c(O)c(O)cc2c1CC=C1[C@@]2(C)CC[C@@]2(C)[C@@H]3C[C@](C)(C(=O)O)CC[C@]3(C)CC[C@]12C`, the cell viability in test [1] amounted to 0.88 ± 0.082; in test [2], 0.981 ± 0.069; in test [3], 1.03 ± 0.045. Besides, the entries for the “TCF/Wnt firefly luciferase reporter signal” value in test [4] and in test [5] were 0.863 ± 0.073 and 0.846 ± 0.079, respectively.

In the case of `COc1cc2c(cc1O)CCN[C@@H]2C`, the cell viability stood at 0.997 ± 0.0014 in test [1], 1.06 ± 0.099 in test [2] and 1.015 ± 0.0071 in test [3]. Besides, the “TCF/Wnt firefly luciferase reporter signal” value in test [4] was 0.89 ± 0.16; in test [5], 0.966 ± 0.049.

As to `CC(=O)O[C@H]1C[C@@H](OC(C)=O)C(C)(C)C2C[C@@H](OC(C)=O)[C@]3(C)C(CC[C@@]4(C)[C@H](c5ccoc5)C(=O)[C@H]5O[C@]543)[C@]21C` (stereo not given in full), the cell viability was 0.99 ± 0.014 in test [1], 1.06 ± 0.19 in test [2] and 1.02 ± 0.035 in test [3]. For the same molecule, the “TCF/Wnt firefly luciferase reporter signal” value in test [4] worked out at 1.2 ± 0.057; in test [5] it was 1.09 ± 0.078.

`CN[C@@H]1[C@@H](O)[C@@H](O[C@@H]2[C@@H](O)[C@H](O[C@H]3O[C@H](CN)CC[C@H]3N)[C@@H](N)C[C@H]2N)OC[C@]1(C)O.CN[C@@H]1[C@@H](O)[C@@H](O[C@@H]2[C@@H](O)[C@H](O[C@H]3O[C@H]([C@@H](C)N)CC[C@H]3N)[C@@H](N)C[C@H]2N)OC[C@]1(C)O.CN[C@@H]1[C@@H](O)[C@@H](O[C@@H]2[C@@H](O)[C@H](O[C@H]3O[C@H]([C@@H](C)NC)CC[C@H]3N)[C@@H](N)C[C@H]2N)OC[C@]1(C)O`: the cell viability in test [1] turned out to be 1.06 ± 0.17; in test [2] it was 0.997 ± 0.089; in test [3], 1.03 ± 0.063. In addition, the “TCF/Wnt firefly luciferase reporter signal” value was 1.03 ± 0.028 in test [4] and 1.04 ± 0.069 in test [5].

In the case of `NCCc1ccc(O)cc1`, the cell viability is 0.964 ± 0.11 in test [1], 0.93 ± 0.03 in test [2] and 0.953 ± 0.036 in test [3]. Besides, the “TCF/Wnt firefly luciferase reporter signal” value in test [4] amounted to 0.993 ± 0.15; in test [5], 1.07 ± 0.014.

With `O=[N+]([O-])c1ccc(O)c([N+](=O)[O-])c1`, the cell viability amounted to 0.981 ± 0.042 in test [1], 0.953 ± 0.034 in test [2] and 0.905 ± 0.098 in test [3]. For the same molecule, the “TCF/Wnt firefly luciferase reporter signal” value in test [4] worked out at 0.966 ± 0.13; in test [5] it was 1.03 ± 0.035.

As for `O=C(O)CC[N+](=O)[O-]` [BOVINOCIDIN (3-nitropropionic acid)], the cell viability in test [1] came out at 0.951 ± 0.025; in test [2], 1.05 ± 0.042; in test [3], 0.986 ± 0.02. Moreover, the “TCF/Wnt firefly luciferase reporter signal” value in test [4] was determined as 1.01 ± 0.042; in test [5] it was 1.05 ± 0.1.

Take `C1CCc2nnnn2CC1`: the cell viability in test [1] came out at 0.931 ± 0.05; in test [2], 1.05 ± 0.035; in test [3] it was 0.925 ± 0.052. Moreover, the “TCF/Wnt firefly luciferase reporter signal” value in test [4] stood at 0.963 ± 0.017; in test [5], 1.11 ± 0.042.

For `CC1(C)C(=O)C=C[C@@]2(C)C1=C(O)C(=O)[C@]1(C)[C@@H]2CC[C@@]2(C)[C@H](c3ccoc3)C[C@H]3O[C@]321`, the cell viability in test [1] was found to be 0.925 ± 0.029; in test [2], 1.13 ± 0.057; in test [3] it was 0.91 ± 0.034. For the same molecule, the “TCF/Wnt firefly luciferase reporter signal” value in test [4] is 0.986 ± 0.062; in test [5], 1.02 ± 0.055.

Regarding `CC(=O)O[C@@H]1CC[C@@]2(C)[C@@H](CC[C@@H]3[C@@H]2CC[C@]2(C)C(=O)CC[C@@H]32)C1`, the cell viability in test [1] amounted to 1.025 ± 0.0071; in test [2], 0.924 ± 0.28; in test [3], 1.01 ± 0.04. The “TCF/Wnt firefly luciferase reporter signal” value in test [4] worked out at 1.15 ± 0.035; in test [5], 1.08 ± 0.099.

Values taken from the supplement of paper PMC6522484.
